Source: PubChem BioAssay (NCI)
“And” between values parts separate entries of the source, which are not always exact repeats. Equal entries are not always repeated. The panel holds about 83,000 compounds, 20% with a hit somewhere; the sample as a whole holds those more often.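 Cell lines were cultured in 96-well plates, exposed to a single compound concentration, and assessed for percent growth 48 hours later.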 Some structures have more than one record in an assay (separate samples or runs), and their calls can disagree. The source made the active and inactive calls. How the source made its calls: active means growth percent below 10; inactive means the rest.

Tested on: MDA-MB-468 breast
Assay: NCI-60 one-dose screen, 48 h (100 = growth as untreated, 0 = no growth, -100 = all killed)
Conditions: 10 µM unless noted

| Compound | growth |
| --- | --- |
| Cc1cccc(-c2nc(N(C)c3ccc4ncsc4c3)c3ccccc3n2)n1 | 51% (inactive) |
| O=[N+]([O-])c1ccc(N/N=C\c2ccc(O)cc2O)nc1 | 56% (inactive) |
| CN(C)c1ccc2oc(=O)c3ccccc3c2c1 | 78.3% (inactive) |
| CS(=O)(=O)c1nccc(-c2c(-c3ccc(F)c(OCCc4ccc(F)cc4)c3)nc3sccn23)n1 | -52.2% (active) |
| O=C1Nc2cc(-c3cccc(O)c3)ccc2/C1=C/c1ccc[nH]1 | 7.4% (active) |
| C#CCOC(=O)[C@]1(C)CCC[C@]2(C)[C@H]3C[C@H]4C(C(C)C)=C[C@]3(CC[C@H]21)[C@@H]1C(=O)CCC(=O)[C@@H]14 | 78% (inactive) |
| COc1ccc(N)c(-c2cc3c(c4c2[nH]c2ccc(OC)cc24)CCCC3)c1 | 94.5% (inactive) |
| CC(C)/C(=N/O)c1ccccc1 | 105% (inactive) |
| COc1cc(-c2nc3ccccc3[nH]2)ccc1OCc1nnc(-c2ccc(CC(C)C)cc2)o1 | 94.1% (inactive) |
| O=C1C=CC(=O)C2=C1CCCC2 | 61.5% (inactive) |
| O=C(Cn1cc(CN2CCN(c3ccnc4cc(Cl)ccc34)CC2)nn1)Nc1cccc([N+](=O)[O-])c1 | 92.8% (inactive) |
| CCCCCCCCCCCCCCCCCC[S+](C)CC (stereo not given) | -42.5% (active) |
| CC(C)=NNc1ccc([N+](=O)[O-])cc1[N+](=O)[O-] | 96% (inactive) |
| CC1(C)CC(=O)CC2(C1)N=C(N)Nc1nc3ccccc3n12 (stereo not given) | 107% (inactive) |
| Clc1ccc2c(NCCCN3CCOCC3)c3oc4ccc(Cl)cc4c3nc2c1 | 44.2% (inactive) |
| c1ccc(-c2nc3nonc3nc2-c2ccccc2)cc1 | 38.9% (inactive) |
| CNc1ccc(CSc2ccc(C)cc2)cc1 | 15.6% (inactive) |
| COC(=O)C1(C)COP(=O)(Nc2ccc(OC)cc2)OC1 (stereo not given) | 106% (inactive) |
| COc1ccc(C/C(C)=C(/c2ccc(OCCN(C)C)cc2)c2ccc(OC(=O)NCc3ccccc3)cc2)cc1 | 67.6% (inactive) |
| CCCN(CCC)CCC(O)c1cc2c(c3ccccc13)CCCC2 (stereo not given) | 72.2% (inactive) |

| Compound | growth |
| --- | --- |
| Cc1cn(-c2cc(NC(=O)c3cncc(C#Cc4cnc5ccc(O[C@@H]6CCOC6)nn45)c3)cc(C(F)(F)F)c2)cn1 | -74.8% (active) |
| Cc1nn(-c2ccc(Cl)cc2)c2nc3c(nc12)C(=O)C(=O)c1ccccc1-3 | 65.3% (inactive) |
| Cc1cccc(C)c1NC(=S)/N=C\c1c(O)[nH]c(=O)[nH]c1=O | 114% (inactive) |
| COc1ccc(NC(=O)n2nc(/C=C\c3ccc(O)c(OC)c3)cc2/C=C\c2ccc(O)c(OC)c2)cc1 | 34.7% (inactive) |
| CSc1ccc2c(c1)N(C(=O)/C(C#N)=C/c1c[nH]c3ccccc13)c1ccccc1S2 | 12% (inactive) |
| CCCCCCN(CCCCCC)C(=N)c1ccnc2ccccc12 | 12.5% (inactive) |
| CS(=O)(=O)c1ccc2c(c1)c1c(n2C(=O)c2ccc(Cl)cc2)CCCC1 | 27.7% (inactive) |
| NC(=NC1C2CC3CC(C2)CC1C3)Nc1ccc(I)cc1 (stereo not given) | -3.88% (active) |
| O=C1Nc2ccccc2/C1=C/c1cccn1C(=O)c1ccc(Cl)s1 | -16.5% (active) |
| CCNC1=CC(=O)c2ncccc2C1=O | 43.4% (inactive) |
| C[C@@H](C[C@H](CCOCc1cccnc1)c1ccccc1)c1cc2ccccc2o1 | 99.5% (inactive) |
| C#C[C@]1(O)CC[C@H]2[C@@H]3CC=C4c5sc(-c6ccc(OC)cc6)nc5CC[C@]4(C)[C@H]3CC[C@@]21C | 71.6% (inactive) |
| COc1ccc(-c2csc(N(C(=O)N3CCN(c4cc5c(cc4F)c(=O)c(C(=O)O)cn5C4CC4)CC3)c3ccccc3)n2)cc1 | 7.88% (active) |
| COc1ccc(Nc2cnc3cc(NS(=O)(=O)c4ccc(C)cc4)ccc3n2)cc1 | 46.1% (inactive) |
| O=C1/C(=C/c2ccccc2)CN(C(=O)C(Cl)Cl)C/C1=C\c1ccccc1 | -32.8% (active) |
| CCOC(=O)c1nnn(C(Cc2ccccc2Cl)C(=O)OCC)c1C (stereo not given) | 110% (inactive) |
| OC1CCC(Oc2cccc3cnc(Nc4ccc5nc[nH]c5c4)nc23)CC1 (stereo not given) | -42.4% (active) and 69.7% (inactive) |
| C=C(CC(=O)OC)C(C)=O | 102% (inactive) |
| O=C(CCCCCCN1CC(=O)N2[C@@H](c3cccc(Br)c3)c3[nH]c4ccccc4c3C[C@H]2C1=O)NO | 28.1% (inactive) |
| COc1cc(-c2cc(/C=C/C(=O)c3ccc4c(c3)OCO4)[nH]n2)cc(OC)c1OC | -4.54% (active) |
